Among the data in article PMC5913336, “True equilibrium measurement of transcription factor-DNA binding affinities using automated polarization microscopy” are binding signal and Kd values, retold here.

Bounds are passed on as bounds.

The target in the test is Ttk-PF (Drosophila melanogaster, UniProt P17789 499-564). Description: FP; 33 mM phosphate pH 7.0, 90 mM NaCl, 0.01% Tween 20, 0.1 mM DTT, 0.5% agarose; room temperature. To be noted: dsDNA, one strand shown.
In the case of TCGCCAGAATAAC, the binding signal is > 208 Kd / Kd of best base at the position.

As for TCGCCAGGATAAG, the binding signal is 1.76 Kd / Kd of best base at the position.

Consider TCCCCAGGATAAC, for which the binding signal was 2.9 Kd / Kd of best base at the position.

Take TCGCCAGGAGAAC: the binding signal is 8.25 Kd / Kd of best base at the position.

Take TCGGCAGGATAAC: the binding signal is 1.42 Kd / Kd of best base at the position.

Regarding TCGCCAGTATAAC, the binding signal is > 208 Kd / Kd of best base at the position.

Take TCGCCACGATAAC: the binding signal is > 208 Kd / Kd of best base at the position.

Regarding TGGCCAGGATAAC, the binding signal is 2.43 Kd / Kd of best base at the position.

Consider TTGCCAGGATAAC, for which the binding signal is 1.71 Kd / Kd of best base at the position.

For TCGACAGGATAAC, the binding signal was 26.7 Kd / Kd of best base at the position.

Consider TCGCCATGATAAC, for which the binding signal is > 208 Kd / Kd of best base at the position.

For TCGCCGGGATAAC, the binding signal was > 208 Kd / Kd of best base at the position.

As to TCGCCAGGATAAT, the binding signal was 1.84 Kd / Kd of best base at the position.

Take TCGCCAGGATAAA: the binding signal is 1.28 Kd / Kd of best base at the position.

Take ACGCCAGGATAAC: the binding signal is 2.88 Kd / Kd of best base at the position.

With TCGCCAGGCTAAC, the binding signal was 5.16 Kd / Kd of best base at the position.

In the case of TCGCTAGGATAAC, the binding signal was > 208 Kd / Kd of best base at the position.

Regarding TCGCAAGGATAAC, the binding signal is > 208 Kd / Kd of best base at the position.

With TCACCAGGATAAC, the binding signal was 5.13 Kd / Kd of best base at the position.

On to TCGTCAGGATAAC, for which the binding signal was > 208 Kd / Kd of best base at the position.

In the case of TCGCCAGGATAGC, the binding signal is 1 Kd / Kd of best base at the position.

In the case of TAGCCAGGATAAC, the binding signal was 1.69 Kd / Kd of best base at the position.

Take TCGCGAGGATAAC: the binding signal is 67.2 Kd / Kd of best base at the position.

With TCGCCAGGACAAC, the binding signal is 12.9 Kd / Kd of best base at the position.

Sequence TCGCCAGGATAAC came in with a dissociation constant Kd of about 48 nM.

With GCGCCAGGATAAC, the binding signal was 2.76 Kd / Kd of best base at the position.

On to TCTCCAGGATAAC, for which the binding signal was 3.54 Kd / Kd of best base at the position.

Consider TCGCCAGGTTAAC, for which the binding signal was 12.8 Kd / Kd of best base at the position.

As to TCGCCAGGGTAAC, the binding signal is 8.56 Kd / Kd of best base at the position.

As to TCGCCCGGATAAC, the binding signal is > 208 Kd / Kd of best base at the position.

Turning to TCGCCTGGATAAC, the binding signal was > 208 Kd / Kd of best base at the position.

For the sequence CCGCCAGGATAAC, the binding signal was 3.01 Kd / Kd of best base at the position.

Turning to TCGCCAGGAAAAC, the binding signal is 13.5 Kd / Kd of best base at the position.

As for TCGCCAGGATCAC, the binding signal was 7.79 Kd / Kd of best base at the position.

Consider TCGCCAGGATTAC, for which the binding signal is 1.69 Kd / Kd of best base at the position.

Regarding TCGCCAGGATGAC, the binding signal is 3.28 Kd / Kd of best base at the position.

Take TCGCCAGCATAAC: the binding signal is 5.81 Kd / Kd of best base at the position.

With TCGCCAGGATATC, the binding signal is 1.65 Kd / Kd of best base at the position.

On to TCGCCAAGATAAC, for which the binding signal is 124 Kd / Kd of best base at the position.

One may read the Kd as the constant that tells how readily two partners part at equilibrium. Low readings indicate a tighter complex, high ones a looser complex.
